SMARCA2 act = activators of SMARCA2 function; AID 652017; MG213 cells, MMTV-luciferase reporter, dexamethasone, overnight; 370,000 compounds, 1% hits; activation, % at 9.1 µM; in the data active = activation above about 7.8%
Cardio protect = modulators protecting cardiomyocytes from myocardial damage | 360,000 compounds, 0.63% hits | H9c2 cardiomyocytes, H2O2 injury protection, ATPLite, 2 h | protection from H2O2 cell death, % at 20 µM;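 active = compounds giving at least 50% protection of heart cells from peroxide-induced death in the single-dose screen, raw or plate-pattern-corrected value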
NR2F2 inh = inhibitors of human COUP-TFII (NR2F2). 370,000 compounds, 0.7% hits. AID 686940. P24468. HEK293T NGFI-A luciferase reporter, luminescence. inhibition, % at 8.6 µM;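 active = inhibition above a per-plate cutoff, mean inhibition of test wells between control levels plus 3 SD, cut at about 38% in these data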;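 note: cells cotransfected with COUP-TFII expression vector driving the NGFI-A reporter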
Target sequence (P24468 whole entry, looked up): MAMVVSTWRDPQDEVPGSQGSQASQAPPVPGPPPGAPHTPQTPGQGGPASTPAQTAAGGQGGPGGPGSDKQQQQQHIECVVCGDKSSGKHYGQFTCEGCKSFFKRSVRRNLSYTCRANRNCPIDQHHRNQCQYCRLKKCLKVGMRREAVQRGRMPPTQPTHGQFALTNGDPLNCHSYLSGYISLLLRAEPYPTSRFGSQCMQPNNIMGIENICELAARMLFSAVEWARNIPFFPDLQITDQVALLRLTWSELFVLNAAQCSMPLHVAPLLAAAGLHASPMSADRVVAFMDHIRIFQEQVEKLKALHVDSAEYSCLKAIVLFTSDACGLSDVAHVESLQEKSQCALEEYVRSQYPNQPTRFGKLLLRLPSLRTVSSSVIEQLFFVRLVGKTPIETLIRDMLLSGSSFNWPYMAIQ
Gli-Sufu block = blocks Gli-Sufu signaling in a luciferase reporter; Sufu-KO-LIGHT fibroblasts, Gli luciferase reporter luminescence; inhibition, % at 5 µM; 340,000 compounds, 0.74% hits;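 active = inhibition above about 55%, limit read from the data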
GAA850 FXN act = activators of GAA850 frataxin (FXN) promoter; 360,000 compounds, 0.56% hits; activation, % at 6 µM; HEK293 lucGAA850 FXN promoter luciferase reporter, 24 h; percent of 10 µM SAHA response;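 active = activation above the average of all compounds screened plus 3 SD, cutoff fixed separately per campaign, cut at about 7.5% in these data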
GalR3 antag = antagonists of human GalR3; inhibition, % at 3 µM; HEK293 GalR3-CNG cAMP membrane potential fluorescence; galR3 body fused to GalR1 C-terminus; O60755; 360,000 compounds, 0.44% hits; AID 651719;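 active = inhibition above the screen-wide average plus 3 SD, cut at about 13% in these data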;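 note: forskolin and galanin both at EC90 stimulate the cells; cAMP rise reported by CNG channel membrane potential dye signal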
Gli-Sufu confirm = Gli-SUFU antagonism confirmation, single concentration; 2,500 compounds, 40% hits; shares compounds with Gli-Sufu block; inhibition, % at 5 µM; Sufu-KO-LIGHT cells, Gli luciferase reporter, luminescence;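 active = mean inhibition at 5 µM reaching about 45%, limit read from the data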
Gli cytotox = cytotoxicity counter-screen for Gli-SUFU antagonists; cytotoxicity, % at 5 µM; AID 651994; 2,500 compounds, 32% hits; shares compounds with Gli-Sufu block; Sufu-KO-LIGHT cells cytotoxicity, ATP luminescence;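 active = mean cytotoxicity at 5 µM above about 25%, limit read from the data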;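 note: cells exposed to compound overnight for roughly 16 to 18 hours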
Wnt3a cs = inhibits Wnt3a reporter, counter-screen for Gli-SUFU antagonists; shares compounds with Gli-Sufu block; Wnt-LIGHT cells, Wnt3a-driven luciferase reporter, luminescence; inhibition, % at 6.25 µM; 2,500 compounds, 20% hits; AID 651995;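 active = mean inhibition above about 25%, limit read from the data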
GalR3 antag conf = GalR3 (human) antagonism, confirmation. 1,600 compounds, 59% hits. inhibition, % at 3 µM. shares compounds with GalR3 antag. AID 652245. HEK293 GalR3 CNG cAMP biosensor, membrane potential fluorescence; galR3 fused to GalR1 carboxy tail; challenged with forskolin and galanin at EC90;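 active = inhibition above the primary screen's cutoff, the mean inhibition of all screened compounds plus 3 SD, cut at about 13% in these data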
CNG parental = counter-screen for GalR3 antagonists: nonspecific agonists in parental HEK-CNG cells | shares compounds with GalR3 antag | HEK293-CNG parental cells, cAMP membrane potential fluorescence; normalised: DMSO wells 0%, forskolin wells 100% | activation, % at 3 µM | 1,600 compounds, 10% hits | AID 652268; in the data active = activation above about 1.3%
Gal4-VP16 ctr = inhibits VP16 reporter, flagging COUP-TFII antagonist hits. shares compounds with NR2F2 inh. HEK293 Gal4-VP16 luciferase reporter, luminescence. inhibition, % at 8.5 µM. 2,500 compounds, 25% hits; in the data active = inhibition above about 13%
NR2F2 inh conf = confirmation of human COUP-TFII (NR2F2) inhibitors. HEK293 NGFI-A luciferase reporter, luminescence. inhibition, % at 8.5 µM. shares compounds with NR2F2 inh. 2,500 compounds, 45% hits;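 active = mean inhibition over three repeats above a set limit taken from the earlier primary screen, cut at about 38% in these data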
Of the large screens only hits and unclear results are named; the others gave an inactive call (follow-up assays come after a bar, where shown). In the library only some 3.4% were active in any assay of this set; here they are far more common.

Cc1cc(OC(C)CCN2CCC(C(O)(c3ccccc3)c3ccccc3)CC2)ccc1Br (centres undefined)	none (no result: Cardio protect, Gli-Sufu block, GAA850 FXN act, GalR3 antag)
Cc1ccc(N(CC(=O)NCCc2ccccc2)C(=O)c2csnn2)cc1	none
CCn1c2ccccc2c2cc(C3C(C#N)=C(N)Oc4n[nH]c(COC)c43)ccc21 (centres undefined)	GalR3 antag 41.3 | GalR3 antag conf 26.2 | CNG parental inactive
COc1ccc(NS(=O)(=O)c2ccc(-c3cnc(C4CC4)o3)cc2)cc1OC	NR2F2 inh 56, Gli-Sufu block 72 | Gli-Sufu confirm 71 | Gli cytotox 59 | Wnt3a cs 29 | Gal4-VP16 ctr inactive | NR2F2 inh conf 50
CN(C)c1ccc(N/C(N)=N/c2nc(C(F)(F)F)cc(C(F)(F)F)n2)cc1	none | Gli-Sufu confirm inactive | Gli cytotox inactive | Wnt3a cs inactive
C=CCN1[C@H](Cc2ccccc2)COc2cccc(N3CCCC3)c2S1(=O)=O	none (no result: Cardio protect, Gli-Sufu block, GAA850 FXN act, GalR3 antag)
Cc1ccc(OCCN2CCN(c3ncnc4sc(C)c(C)c34)CC2)cc1	NR2F2 inh 73, Gli-Sufu block 73, GalR3 antag 101 | Gli-Sufu confirm 73 | Gli cytotox 31 | Wnt3a cs inactive | GalR3 antag conf 104 | CNG parental inactive | Gal4-VP16 ctr inactive | NR2F2 inh conf 61
COc1cccc(C(=O)N2CCC[C@H]2C(=O)N2CCC[C@H]2C(=O)N[C@@H](C)c2ccccc2)c1	none (no result: Cardio protect, Gli-Sufu block, GAA850 FXN act)
CN(C)c1cc[n+](CC(=O)c2ccc(-c3ccccc3)cc2)cc1	NR2F2 inh 52, Gli-Sufu block 88 | Gli-Sufu confirm 86 | Gli cytotox 38 | Wnt3a cs 39 | Gal4-VP16 ctr inactive | NR2F2 inh conf 48
CCC(C)(C(=O)NC1CCCC1)N(C(=O)CC1NC(=O)NC1=O)c1ccc(C)cc1 (centres undefined)	none
Cc1ccccc1N=C1NC(=O)CC(c2ccccc2)S1 (centres undefined)	none
Cc1sc(NC(=O)c2ccc(Cl)s2)c(C(N)=O)c1C	none
NC(=O)c1cccc(-c2coc3c(C(=O)NC4CCCCC4)cccc23)c1	none (no result: Gli-Sufu block)
Cc1ccc2c(c1)nnn2C1CCN(S(=O)(=O)c2ccc(C(=O)N3C(C)CCCC3C)cc2)CC1 (centres undefined)	NR2F2 inh 42, Gli-Sufu block 67 | Gli-Sufu confirm 69 | Gli cytotox 30 | Wnt3a cs inactive | Gal4-VP16 ctr inactive | NR2F2 inh conf 55
COc1ccccc1/C=C/c1ccc2cccc(O)c2n1	none
Cc1ccc(NC(=O)c2ccc(CN3CCc4ccccc4C3)cc2)cc1	GalR3 antag 27.1 | GalR3 antag conf 103.6 | CNG parental inactive
Cc1oc(-c2ccccc2)cc1C(=O)Nc1cccc(/C=C\C(=O)O)c1	GalR3 antag 71 | GalR3 antag conf 91 | CNG parental inactive
O=C(c1cc(COc2cccc3cnccc23)on1)N1CCCC(CCCO)C1 (centres undefined)	NR2F2 inh 71, Gli-Sufu block 80, GalR3 antag 97 | Gli-Sufu confirm 74 | Gli cytotox 29 | Wnt3a cs inactive | GalR3 antag conf 104 | CNG parental inactive | Gal4-VP16 ctr inactive | NR2F2 inh conf 76
COc1cc(C2C3=C(CCCC3=O)Nc3ccc4ncccc4c32)ccc1O (centres undefined)	GalR3 antag 15 | GalR3 antag conf inactive | CNG parental inactive
CN(Cc1ccccc1F)C(=O)C1CCC(CNS(=O)(=O)c2cccc3cccnc23)CC1 (centres undefined)	none (no result: Cardio protect, Gli-Sufu block, GAA850 FXN act, GalR3 antag)
O=C(N/N=C/c1ccccn1)c1ccccc1	none
COc1ccccc1CNC(=O)C1CC(c2ccccc2[N+](=O)[O-])=NO1 (centres undefined)	none (no result: GalR3 antag) | GalR3 antag conf inactive | CNG parental inactive
CCc1ccc(-c2nc(CSCC(=O)NCc3ccco3)c(C)o2)cc1	NR2F2 inh 77, Gli-Sufu block 84 | Gli-Sufu confirm 88 | Gli cytotox inactive | Wnt3a cs 46 | Gal4-VP16 ctr inactive | NR2F2 inh conf inactive
CCCOc1nc2c(c(=O)n(C)c(=O)n2C)n1C	none
Fc1ccc2[nH]c3c(N4CCc5ccccc5C4)ncnc3c2c1	NR2F2 inh 74, Gli-Sufu block 77 | Gli-Sufu confirm 79 | Gli cytotox 34 | Wnt3a cs inactive | Gal4-VP16 ctr inactive | NR2F2 inh conf 70
CCCn1c2ccccc2c2nnc(SCc3[nH]c(=O)[nH]c3C(=O)CCCCC(=O)OCC)nc21	GalR3 antag 17 | GalR3 antag conf inactive | CNG parental inactive
O=C(CN1C(=O)c2ccccc2C1=O)NC1CCC(O)CC1 (centres undefined)	none
COc1cc(CCC(=O)Nc2ccc(C)c(S(=O)(=O)N3CCCCCC3)c2)cc(OC)c1OC	NR2F2 inh 54 | Gli-Sufu confirm inactive | Gli cytotox inactive | Wnt3a cs inactive | Gal4-VP16 ctr inactive | NR2F2 inh conf inactive
Cc1ccc2[nH]c3c(N4CCc5ccccc5C4)ncnc3c2c1	NR2F2 inh 60, Gli-Sufu block 73 | Gli-Sufu confirm 77 | Gli cytotox 38 | Wnt3a cs inactive | Gal4-VP16 ctr inactive | NR2F2 inh conf 50
O=C(COc1ccc2ccccc2c1)NNC(=O)Cc1ccccc1	none
COc1cc(/C=C2\SC(c3ccc(C)cc3)=NC2=O)ccc1O	GalR3 antag 17 | GalR3 antag conf inactive | CNG parental inactive
COc1ccc(NS(=O)(=O)c2ccc3c(c2)OCCO3)cc1OC	NR2F2 inh 57, Gli-Sufu block 66, GalR3 antag 99 | Gli-Sufu confirm 60 | Gli cytotox 29 | Wnt3a cs 30 | GalR3 antag conf 53 | CNG parental inactive | Gal4-VP16 ctr inactive | NR2F2 inh conf 40
CCC(C)NC(=O)CN1c2cccc3cccc(c23)S1(=O)=O (centres undefined)	none

Screening data from PubChem BioAssay.
